Rows were chosen to be rich in hits. Some 6% of all compounds tested hit in one or more screens of this group.
DRD3 antagonist = blocks the human D3 dopamine receptor. P35462. D3R cells, DiscoveRx beta-arrestin luminescence, antagonist mode; hits give low values. max response, negative = inhibition, %. 360,000 compounds, 2.5% hits. AID 652054; in the data active means max response below about -50%; further: on the % scale 0 is the no-effect control and ±100 the full control effect
Target sequence (P35462 whole entry, looked up): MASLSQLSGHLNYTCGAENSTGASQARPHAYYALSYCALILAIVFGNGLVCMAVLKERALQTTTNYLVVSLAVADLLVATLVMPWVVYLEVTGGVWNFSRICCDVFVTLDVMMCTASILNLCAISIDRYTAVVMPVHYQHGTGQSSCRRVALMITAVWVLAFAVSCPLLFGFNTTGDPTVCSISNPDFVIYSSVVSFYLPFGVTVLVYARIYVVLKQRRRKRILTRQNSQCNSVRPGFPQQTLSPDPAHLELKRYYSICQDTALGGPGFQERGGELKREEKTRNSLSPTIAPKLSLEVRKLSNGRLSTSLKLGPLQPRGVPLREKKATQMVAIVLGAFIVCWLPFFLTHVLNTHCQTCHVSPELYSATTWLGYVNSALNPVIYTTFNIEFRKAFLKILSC
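Cells expressing the human receptor were seeded at 1500 cells/well, incubated overnight at 37 degrees C in 5% CO2, then exposed to library compounds with dopamine controls for 90 minutes at 37 degrees C before luminescent detection.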
D1 ag = agonists of human D1 dopamine receptor | P21728 | HEK293 T-REx D1 cells, calcium flux, agonist mode | activation, % at 2 µM | 360,000 compounds, 1% hits; in the data active means activation above about 30%; further: 0% is about no effect
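Inducible HEK293 T-REx D1 cells, force-coupled to calcium signalling, were plated at 4000 cells/well with tetracycline and held overnight at 30 C. After no-wash calcium dye loading, compound-evoked calcium rise over 180 s flagged agonists.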
D3 ag = activates the human D3 dopamine receptor | P35462 | D3R DiscoveRx beta-arrestin cells, luminescence, 90 min | max activation, % | 410,000 compounds, 0.58% hits; in the data active means max activation above about 30%; further: 0% is about no effect
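Cells at 1500/well, incubated overnight, then treated with pinned compounds (dopamine as control) for 90 min at 37 degrees C. DiscoveRx reagent added for 30 - 60 minutes at room temperature; luminescence read.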
D1 antag = antagonists of human D1 dopamine receptor. AID 504652. 360,000 compounds, 3.2% hits. P21728. HEK293 TREx D1 cells, calcium flux, dopamine EC80; hits give low values. activity change, negative = inhibition, % at 10 µM; in the data active means activity change below about -30%; further: on the % scale 0 is the no-effect control and ±100 the full control effect
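Compound effects on dopamine-evoked calcium signalling were measured in tetracycline-induced HEK293 Trex D1 cells. Dopamine at EC80 followed a 180 s compound pre-read, and fluorescence was tracked kinetically for 180 s more.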
D1 PAM = human D1 dopamine receptor positive modulation. P21728. HEK293 TREx D1 cells, calcium flux, dopamine EC20 potentiation. potentiation, % at 10 µM. 360,000 compounds, 0.036% hits. AID 504651; in the data active means potentiation above about 30%; further: 0% is about no effect
Numbers without * were called inactive; ? = inconclusive; . = no result shown.

SMILES	DRD3 antagonist	D1 ag	D3 ag	D1 antag	D1 PAM
COc1ccccc1CCNC(=O)C(=O)Nc1cc2c3c(c1)CC(=O)N3CCC2	?	0	0	17	-4
O=C1c2ccccc2C(=O)N1OCCCN1C(=O)c2ccccc2S1(=O)=O	-7	.	2	.	.
C#CCN1C=CC(=O)[C@@H](OC(=O)Nc2ccc(C)cc2)[C@H]1c1ccccc1Br	-10	.	-16	.	.
N#Cc1nc(Nc2cccc(Br)c2)nc(NC2CCCC2)n1	.	7	.	-14	-4
CC(C)S(=O)(=O)c1csc(NC(=O)Nc2cccc([N+](=O)[O-])c2)c1Cl	-6	20	-8	-33*	-9
COc1ccc(C)cc1NC(=O)CCS(=O)(=O)c1cc2c3c(c1)CCN3C(=O)CC2	.	1	6	-13	3
COc1ccc(CC(N)c2csc(Nc3nncc4ccccc34)n2)cc1 (stereo unspecified)	8	.	2	.	.
Cc1oc(-c2cccc(Cl)c2)nc1CN1CCC(C(=O)NCc2ccc(F)cc2)CC1	.	54*	-16	-17	-3
CCOc1ccccc1CNC(=O)C1CCN(c2nn3c(=O)cc(C)nc3s2)CC1	-16	1	-1	-3	6
Cc1onc(-c2c(Cl)cccc2Cl)c1/C(N)=N/OC(=O)C(C)(C)C	-12	3	36*	7	-1
FC(F)Oc1cccc(NC(=S)N2CCN(c3ccccn3)CC2)c1	-8	7	-2	-71*	-9
CC(=O)Nc1cccc(-c2cc(N3CCN(CCO)CC3)n3nccc3n2)c1	-15	.	37*	.	.
CCOC(=O)c1cnc2c(C)cc(Cl)cc2c1NCCCN1CCOCC1	23	4	4	-35*	5
COc1cc2c(-c3cc(F)cc(F)c3)c(-c3ccsc3)oc(=O)c2cc1OC	1	0	25	.	-2
Cc1c(C2Nc3ccccc3NC3=C2C(=O)CC(C)(C)C3)cnn1C (stereo unspecified)	-71*	0	-3	-1	3
CC(=O)Nc1ccc(OCC(O)CN2CCN(c3ccc(F)cc3)CC2)cc1 (stereo unspecified)	?	0	5	-2	-2
Clc1ccc(SCCOCCN2CCCCC2)cc1	-80*	19	-14	9	-4
CCCC[C@]12Cc3cc(C#N)ccc3C(O1)c1c(cc(C)n(-c3ccccc3)c1=O)O2	.	0	.	1	-2
COCCNc1ccc(N2C(=O)CCCC2=O)cc1[N+](=O)[O-]	-3	1	0	-47*	-3
O=C(Nc1ccn(Cc2ccccc2F)n1)c1ccc(COc2ccc(Br)cc2)cc1	14	52*	-4	-54*	-10
COc1ccc(-c2noc(CCC(=O)NCC3CCCO3)n2)cc1OC (stereo unspecified)	-8	1	5	4	-4
CC(=O)N1CCN(C(c2ccccc2)c2nnnn2C(C)(C)C)CC1 (stereo unspecified)	5	.	6	.	.
CC(C)(c1ccccc1)c1ccc(OCCCNCCO)cc1	-75*	21	-3	5	3
O=[N+]([O-])c1cccc(C(O)C23CN4CN(CN(C4)C2)C3)c1 (stereo unspecified)	-3	2	-21	2	7
CCOC(=O)C1(CC2CC2)CCN(Cc2ccc(O)c(Cl)c2)CC1	.	1	.	-10	-2
SMILES	DRD3 antagonist	D1 ag	D3 ag	D1 antag	D1 PAM
COc1cc(OC)cc(-c2nc3nc(C)c(CCC(=O)NCCC(C)C)c(C)n3n2)c1	.	0	3	9	1
NC(N)=Nc1nc(CCN2C(=O)c3ccccc3C2=O)cs1	22	.	48*	.	.
CC(=O)c1cccc(NC(=O)c2ccc(CN3CCc4ccccc4C3)cc2)c1	-89*	10	-30	11	-4
Cc1cc(C(=O)OCC(=O)NCc2ccco2)c(C)n1-c1ccc(F)cc1	16	10	-14	-16	-5
Cc1ccc(C)c(OCCCN2CCc3ccccc3C2)c1	-89*	0	-12	-3	-14
Cc1cc(C)n(CC(=O)Nc2ccc(N3CCOCC3)c(Cl)c2)c(=O)c1C#N	0	0	-2	-17	-1
CN1CCN(c2ccc(NC(=S)NC(=O)c3cccc4c(Br)cccc34)cc2)CC1	-1	3	-10	-37*	-9
CCn1c2cc(C)sc2c2cnn(Cc3ccccc3F)c(=O)c21	.	8	.	3	-2
Cn1c(SCC(=O)N2CC(=O)Nc3ccccc32)nc2ccccc2c1=O	12	1	-6	-4	3
Cc1cccc(C)c1N(CC(O)Cn1c2ccccc2c2ccccc21)S(C)(=O)=O (stereo unspecified)	23	8	8	-36*	-4
CCOC(=O)c1ccc(NC(=O)CSc2nccn2-c2cc(C)cc(C)c2)cc1	.	7	-13	18	-6
CCOC(=O)C1CCCN(C(=O)c2cccc(NC(=O)c3nsc4ccccc34)c2)C1 (stereo unspecified)	.	1	-2	-3	-1
COc1cccc(C(=O)NC2CC3CCCC(C2)N3CC(=O)Nc2ccccc2C(F)(F)F)c1 (stereo unspecified)	-15	4	-11	-3	2
Cc1oc(-c2ccc(Cl)cc2)cc1C(=O)NC1CCN(Cc2ccccc2)CC1	-65*	3	-9	-13	-6
COCCNC(=O)/C(C#N)=C/c1ccc(N2CCOCC2)o1	-6	26	-2	-4	-1
COC(=O)c1ccc(CN2CCCC(C(=O)c3cc(F)ccc3OC)C2)cc1 (stereo unspecified)	-95*	4	-17	2	-3
CC1(C)N=C(N)N=C(N)N1c1ccc(OCC(=O)Nc2ccccc2)c(Cl)c1	-62*	.	-6	.	.
COc1ccc(Cl)cc1C(=O)Nn1cnnc1	6	5	0	11	-3
CCOC(=O)c1c(-c2ccccc2)csc1NC(=O)c1ccc(N2C(=O)CCC2=O)cc1	35	7	57*	-7	-1
Cc1cccc(C)c1-n1nnnc1C(c1ccccc1)N1CCN(C/C=C/c2ccccc2)CC1 (stereo unspecified)	-133*	.	-26	.	.
C#CC[N+](C)(C)CCCCCCCCCC	1	0	-2	-2	-1
COc1ccc(NC(=S)N/N=C2/CCCc3c(C)cc(C)cc32)cc1	-10	1	3	-40*	4
CC(=O)OCC(=O)[C@@]12OC(C)(C)O[C@@H]1C[C@H]1[C@@H]3C[C@H](F)C4=CC(=O)C=C[C@]4(C)[C@@]3(F)[C@@H](O)C[C@@]12C	22	5	15	-35*	-3
COc1ccc(OCC(=O)NNC(=S)NC(=O)c2ccc(Br)o2)cc1	8	0	3	0	-5
CCn1nc(C)c(CN2CCC(C(=O)Nc3cccc(-c4cccc(F)c4)c3)CC2)c1C	?	37*	0	-20	-4
